According to article PMC5540273 (PLoS ONE, 2017):

Legend:
Details in all cases: concentration: 1 μM,replicates: in singlicate; n = 1
[1] = system: JAK1(JH2domain-pseudokinase)
[2] = system: JAK2(JH1domain-catalytic)
[3] = system: JAK3(JH1domain-catalytic)
JNK1 = system: T1, JNK1
T1 construct: gene MAPK8

JNK2 = system: T2, JNK2
T2 construct: gene MAPK9

JNK3 = system: T3, JNK3
T3 construct: gene MAPK10

KIT-autoinhibited = system: KIT-autoinhibited
KIT = system: KIT
LATS1 = system: LATS1
LATS2 = system: LATS2
LCK = system: LCK
LIMK1 = system: LIMK1
LIMK2 = system: LIMK2
LKB1 = system: T4, LKB1
T4 construct: gene STK11

LOK = system: T5, LOK
T5 construct: gene STK10

LRRK2 = system: LRRK2
LTK = system: LTK
LYN = system: LYN
LZK = system: T6, LZK
T6 construct: gene MAP3K13

MAK = system: MAK
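Also: KINOMEscan kinase panel screen.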

SMILES | %Inh [1] | %Inh [2] | %Inh [3] | %Inh (JNK1) | %Inh (JNK2) | %Inh (JNK3) | %Inh (KIT-autoinhibited) | %Inh (KIT) | %Inh (LATS1) | %Inh (LATS2) | %Inh (LCK) | %Inh (LIMK1) | %Inh (LIMK2) | %Inh (LKB1) | %Inh (LOK) | %Inh (LRRK2) | %Inh (LTK) | %Inh (LYN) | %Inh (LZK) | %Inh (MAK)
Cl.c1ccc(Oc2ccc(Nc3ccnc4cc(-c5ccc(CN6CCNCC6)o5)ccc34)cc2)nc1 [GW567142] | 17% | 100% | 0% | 0% | 3% | 0% | 10% | 87% | 0% | 0% | 82% | 0% | 0% | 0% | 54% | 4% | 0% | 4% | 7% | 21%
C[C@@H](Oc1cc(-n2cnc3ccc(-c4ccncc4)cc32)sc1C(N)=O)c1ccccc1Cl [GSK483724] | 0% | 19% | 0% | 45% | 27% | 18% | 6% | 36% | 3% | 54% | 40% | 20% | 0% | 0% | 92.2% | 8% | 25% | 0% | 0% | 29%
c1ccc(Oc2ccc(Nc3ccnc4ccc(-c5ccccn5)cc34)cc2)cc1 [GW407034] | 0% | 22% | 0% | 20% | 16% | 18% | 0% | 45% | 1% | 0% | 83% | 5% | 0% | 0% | 0% | 5% | 0% | 22% | 0% | 59%
C[C@@H]1CCN(C(=O)N2CCCC2)C[C@@H]1N(C)c1ncnc2[nH]ccc12 | 31% | 100% | 99.6% | 14% | 8% | 3% | 23% | 0% | 0% | 10% | 41% | 0% | 0% | 0% | 0% | 0% | 100% | 0% | 22% | 14%
O=C(NOCC1CC1)c1cc(Br)c(F)c(F)c1Nc1ccc(I)cc1Cl | 39% | 0% | 0% | 12% | 0% | 0% | 0% | 13% | 14% | 0% | 0% | 0% | 0% | 7% | 2% | 0% | 0% | 9% | 9% | 37%
CN1CCN(CCNc2nc3cc(Oc4ccc(NC(=O)Nc5cc(C(F)(F)F)ccc5F)cc4)ccc3[nH]2)CC1.Cl.Cl [GW768504] | 15% | 5% | 0% | 0% | 0% | 0% | 4% | 99.8% | 0% | 0% | 22% | 0% | 2% | 38% | 95.2% | 0% | 19% | 12% | 0% | 13%
Cn1ccc2ncnc(Oc3ccc(NC(=O)Nc4cccc(C(F)(F)F)c4)c(F)c3)c21 | 7% | 6% | 29% | 11% | 0% | 0% | 75% | 100% | 15% | 0% | 75% | 0% | 2% | 0% | 99.9% | 31% | 84% | 24% | 0% | 27%
CSc1nccc(-c2c(-c3ccc(F)cc3)ncn2CCCN2CCOCC2)n1.Cl [SB-217146] | 40% | 39% | 0% | 10% | 45% | 34% | 32% | 0% | 0% | 0% | 0% | 3% | 0% | 0% | 8% | 0% | 4% | 0% | 0% | 0%
C[C@@H](Oc1cc(-n2cnc3cc(-c4cnn(C)c4)ccc32)sc1C(N)=O)c1ccccc1Cl [GSK580432] | 0% | 86% | 96.9% | 0% | 31% | 16% | 0% | 96.4% | 0% | 2% | 94.8% | 0% | 0% | 57% | 99.9% | 68% | 25% | 38% | 0% | 0%
Cc1cccc(-c2nc(Nc3ccncc3)c3sccc3n2)n1 [GW869641] | 90.2% | 67% | 57% | 46% | 85% | 94.6% | 21% | 22% | 11% | 33% | 20% | 11% | 5% | 0% | 79% | 0% | 35% | 18% | 4% | 0%
